Only some compounds are listed: those with a hit (about 19% of all), similar ones and a draw of the others.
Cycloheximide cs: counter-screen hit for Shiga toxin inhibitors, cycloheximide; cell reporter, cycloheximide protein synthesis inhibition counterscreen; max response, %; hit rate 12% among 300,000; in the data active means max response mostly above about 13%, no sharp cut-off; inactive means mostly below about 14%; further: read at 38.3 µM for the half of the compounds with a filed dose; 0% is about no effect
SARS PLpro yeast: blocks SARS-CoV papain-like protease in a yeast assay. Potency, µM (doses to about 32.9 µM), inactives show at the highest dose activity, positive = growth rescue, actives largely listed as activators. hit rate 0.19% among 330,000. S. cerevisiae expressing SARS-CoV PLpro, growth rescue; calls by dose curve; further: potency means the concentration at half of the fitted maximal effect; 0% is about no effect; nearly all actives have a fitted effect of over 55% in size
Pf growth 96h: P. falciparum growth inhibition at 96 hours; P. falciparum luciferase reporter growth, 96 h; Potency, µM (highest dose often 28.7 µM), without a hit: top-dose activity change, negative = inhibition, usual class: inhibitors; hit rate 6.9% among 320,000; AID 504834; further: potency means the concentration at half of the fitted maximal effect; on the % scale 0 is the no-effect control and ±100 the full control effect
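Parasite growth measured via integrated firefly luciferase reporter in P. falciparum. Infected erythrocytes at 2% hematocrit, 0.05% parasitemia final were treated 96 hours at 37 C under 5% CO2, and luminescence was read.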
Pf growth 48h: P. falciparum growth inhibition at 48 hours (one generation) | P. falciparum luciferase growth in erythrocytes, 48 h | Potency, µM (doses to about 28.7 µM), for inactives: at the top dose activity change, negative = inhibition, usual class: inhibitors | hit rate 5.9% among 310,000 | AID 504832; further: potency means the concentration at half of the fitted maximal effect; on the % scale 0 is the no-effect control and ±100 the full control effect
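Here the parasites carry a stable luciferase gene and grow inside erythrocytes in Albumax-based RPMI medium with compound for one erythrocytic cycle. Activity is scored as loss of luminescent signal.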
AMA1 RON2 block: AMA1-RON2 (P. falciparum) interaction inhibition. Potency, µM (doses to about 58.2 µM), inactives show top-dose activity change, negative = inhibition, hits mostly inhibitors. AID 720542. AlphaScreen AMA1-biotinylated RON2 peptide binding. hit rate 0.2% among 360,000;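 further: potency means the concentration at half of the fitted maximal effect; 0% = vehicle wells and -100% = peptide control; nearly all actives have a fitted effect of over 45% in size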
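AMA1 (3D7) with his tag at 25 nM final met compounds first, then biotinylated RON2 peptide at 25 nM; detection used donor plus acceptor beads, 10 µg/mL apiece, read by AlphaScreen after 30 min at room temperature.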
Shiga inhibitor: inhibitors of Shiga toxin in Vero cells; Vero cells, Shiga toxin protein synthesis inhibition reporter; inhibition, % at 38.7 µM; hit rate 9.2% among 290,000; AID 2315; in the data active means inhibition mostly above about 28%, no sharp cut-off; inactive means mostly below about 43%; further: 0% is about no effect
* marks the source's active call; other numbers are inactive results; ! = repeats disagree; [ ] = remark or other dose. Unless noted, the call rests on the fitted dose curve; in most records, active means well fitted curve in the direction sought with a large enough effect; inconclusive means small, poorly fitted or top-dose-only effect, or another doubt; inactive means no such curve, though single readings can be large; an effect the other way counts as inactive or inconclusive.

CC1=C(C)CC(C(=O)NCc2ccccn2)C(C(=O)O)C1 (stereo not given) was read as Cycloheximide cs -1.4, SARS PLpro yeast 0.2%, Pf growth 96h -9.6%, Pf growth 48h 16.5%, AMA1 RON2 block 71.8% and Shiga inhibitor 1.1.
For Cc1sc(NC(=O)C2C3C=CC(C3)C2C(=O)O)c(C(N)=O)c1-c1ccc(C(C)C)cc1 (stereo not given) the results were Cycloheximide cs -1.7, SARS PLpro yeast 2.6%, Pf growth 96h -5.7%, Pf growth 48h 1.2%, AMA1 RON2 block 6.9% and Shiga inhibitor -2.6.
`CCCC[C@]12Cc3cc(C#N)ccc3C(O1)c1c(c3ccccc3oc1=O)O2` gave Cycloheximide cs -3.5, SARS PLpro yeast 0.0%[6.58 µM], Pf growth 96h inconclusive, Pf growth 48h -14.8%[5.75 µM] and Shiga inhibitor inactive.
Screening CCCCn1c(-c2csc3c2CCC(C)C3)n[nH]c1=S (stereo not given) returned Cycloheximide cs -2.7, SARS PLpro yeast -30.7%, Pf growth 96h -33.5%, Pf growth 48h 0.928µM*, AMA1 RON2 block 11.1% and Shiga inhibitor -10.6.
`COc1ccnc(CSC(N)=Nc2ccc(F)cc2)c1` gave Cycloheximide cs 31.2*, SARS PLpro yeast -6.0%, Pf growth 96h 18.0%, Pf growth 48h 1.5%, AMA1 RON2 block -69.4% and Shiga inhibitor 66.3*.
`O=C(CSc1ccc(-c2ccco2)nn1)c1cccc([N+](=O)[O-])c1` gave Cycloheximide cs -5.3, SARS PLpro yeast 4.9%, Pf growth 96h 13.1µM*, Pf growth 48h inconclusive, AMA1 RON2 block 53.4% and Shiga inhibitor 19.9.
Screening OCC1(CCOc2ccccc2)CCN(Cc2ccccc2C(F)(F)F)CC1 returned Cycloheximide cs -0.8, SARS PLpro yeast 3.7%, Pf growth 96h 8.28µM*, Pf growth 48h 21.6%, AMA1 RON2 block -6.8% and Shiga inhibitor -4.2.
Screening CSc1nc(-c2ccc(Cl)cc2)nn1C(=O)c1ccccc1 returned Cycloheximide cs 24.2*, SARS PLpro yeast -33.1%, Pf growth 96h 1.31µM*, Pf growth 48h 98.7%, AMA1 RON2 block -7.3% and Shiga inhibitor 112.5*.
OCC1(Cc2ccccc2F)CCCN(Cc2c(F)ccc(F)c2F)C1 (stereo not given) was read as Cycloheximide cs 0.8, SARS PLpro yeast 3.1%, Pf growth 96h -23.7%, Pf growth 48h 11.7% and AMA1 RON2 block 0.6%.
For Cc1onc(C(=O)Nc2ccc(OC(F)(F)F)cc2)c1[N+](=O)[O-] the results were Cycloheximide cs 57.2*, SARS PLpro yeast -4.3%, Pf growth 96h inconclusive, Pf growth 48h 5.7%, AMA1 RON2 block -5.2% and Shiga inhibitor 89.2*.
CCOC(=O)c1sc(N(Cc2ccccc2)C(=O)COC(=O)c2ccccc2O)nc1C was read as Cycloheximide cs 18.7*, SARS PLpro yeast -3.7%, Pf growth 96h 31.9%, Pf growth 48h 39.0%, AMA1 RON2 block 9.1% and Shiga inhibitor 32.4*.
COc1cc(-c2nc(-c3ccc(-c4ccccc4)nc3OC)no2)cc(OC)c1OC was read as Cycloheximide cs -1.5, SARS PLpro yeast 2.5%, Pf growth 96h -28.0%, Pf growth 48h 21.5% and Shiga inhibitor -3.9.
Screening CCOC(=O)c1ccc(Nc2c(CC)c(C)nc3ncnn23)cc1 returned Cycloheximide cs -0.7, SARS PLpro yeast -15.6%, Pf growth 96h -28.5%, Pf growth 48h -8.5%, AMA1 RON2 block -0.3% and Shiga inhibitor -2.5.
COc1ccccc1Oc1c(C)oc2c(CN3CCN(C)CC3)c(O)ccc2c1=O was read as Cycloheximide cs 1.3, SARS PLpro yeast -0.1%, Pf growth 96h 19.0%, Pf growth 48h 13.0% and Shiga inhibitor -6.3.
For c1ccc(-c2nc3nc4ccccc4nc3n2Cc2ccco2)cc1 the results were Cycloheximide cs 81.9*, SARS PLpro yeast -10.8%, Pf growth 96h -3.3%, Pf growth 48h -34.8%, AMA1 RON2 block -14.1% and Shiga inhibitor 137.1*.
Screening O=C(Nc1ccc(N2CCN(C(=O)c3ccccc3)CC2)cc1)c1ccc2c(c1)OCCO2 returned Cycloheximide cs 55.3*, SARS PLpro yeast 15.3%, Pf growth 96h inconclusive, Pf growth 48h inconclusive, AMA1 RON2 block -2.0% and Shiga inhibitor 61.7*.
Screening Cc1ccc(-n2c(-c3ccc(Br)cc3)n[nH]c2=S)c(C)c1 returned AMA1 RON2 block 97.9%.
CSc1cccc(NC(=O)Nc2ccccc2C(N)=O)c1 was read as Cycloheximide cs 46.6*, SARS PLpro yeast 2.7%, Pf growth 96h inconclusive, Pf growth 48h inconclusive, AMA1 RON2 block 6.2% and Shiga inhibitor 39.0*.
For N#Cc1c(/N=C/C=C/c2ccccc2)sc2c1CCCC2 the results were Cycloheximide cs 9.0, SARS PLpro yeast 0.1%, Pf growth 96h 32.9%, Pf growth 48h 70.1%, AMA1 RON2 block 0.1% and Shiga inhibitor 37.2.
O=C(CCCNS(=O)(=O)c1ccc(F)cc1)Nc1ccc(F)cc1 was read as Cycloheximide cs 7.7, SARS PLpro yeast -0.4%, Pf growth 96h -4.9%, Pf growth 48h 0.0%, AMA1 RON2 block -11.8% and Shiga inhibitor 3.4.
`COc1ccc(NC(=O)CCNS(=O)(=O)c2ccc3c(c2)CCC(=O)N3)cc1` gave Cycloheximide cs -2.4, SARS PLpro yeast -1.3%, Pf growth 96h inconclusive, Pf growth 48h 9.4%, AMA1 RON2 block 14.8% and Shiga inhibitor -9.6.
For Cc1ccc(NC(=O)CN(C)S(=O)(=O)c2cccs2)c(Br)c1 the results were Cycloheximide cs 35.9*, SARS PLpro yeast -0.2%, Pf growth 96h -10.3%, Pf growth 48h 51.6%, AMA1 RON2 block 3.9% and Shiga inhibitor 84.5*.
`CN(CCC#N)C(=O)Cn1nc(Cc2ccncc2)c2ccccc2c1=O` gave Cycloheximide cs -0.6, SARS PLpro yeast 8.0%, Pf growth 96h 13.1µM*, AMA1 RON2 block 0.0% and Shiga inhibitor 10.9.
For CCCCOc1ccc(-c2nnn(CC(=O)NCCc3c[nH]c4ccccc34)n2)cc1 the results were Cycloheximide cs 14.6*, SARS PLpro yeast -0.8%, Pf growth 96h 36.6%, Pf growth 48h inconclusive, AMA1 RON2 block -1.6% and Shiga inhibitor 25.1.
For COc1cc(C(=O)Nc2nccs2)ccc1OCc1c(C)noc1C the results were Cycloheximide cs 21.9, SARS PLpro yeast -11.9%, Pf growth 96h 2.0%[5.75 µM], Pf growth 48h inconclusive, AMA1 RON2 block 20.3% and Shiga inhibitor 33.5.
COc1ccc(S(=O)(=O)Nc2cccc(S(=O)(=O)N3CCCCCC3)c2)cc1 was read as Cycloheximide cs -3.1, SARS PLpro yeast 7.6%, Pf growth 96h inconclusive, Pf growth 48h 2.2%, AMA1 RON2 block -4.2%[11.6 µM] and Shiga inhibitor -9.6.
COc1cc2[nH]c(C(=O)Nc3ccc4c(c3)OCCO4)cc2c(OC)c1OC was read as Cycloheximide cs 39.6*, SARS PLpro yeast -2.2%, Pf growth 96h inconclusive, Pf growth 48h inconclusive, AMA1 RON2 block -5.4% and Shiga inhibitor 91.1*.
Cc1cc(C)n(-c2ccc(C(=O)Nc3ccc(N4CCOCC4)cc3)cc2)n1 was read as Cycloheximide cs 6.3, SARS PLpro yeast 1.5%, Pf growth 96h 0.0%, AMA1 RON2 block -1.1% and Shiga inhibitor 12.9.

Bioassay records deposited in PubChem by National Center for Advancing Translational Sciences (NCATS).
